Results taken from PubChem BioAssay (EPA / NIEHS).
The source made the active and inactive calls. The calls were made as follows: active = hit-call score of the fitted dose curve at least 0.9, where 1 is the maximum; inactive = score below 0.9.

Columns and labels:
Conditions in all cases: mRNA level, 48 h; actives raise or lower the signal
[1] = read-out: Cytochrome P450 3A4 (Homo sapiens) (UniProt P08684); assay: LTEA_HepaRG_CYP3A4: Life Technologies and Expression Analysis (LTEA) Assay for CYP3A4 using HepaRG (AID 2283487)
How it was run: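 CYP3A4 transcript measured by TaqMan qRT-PCR and normalized to three housekeeping genes after 48 h chemical exposure of human HepaRG cells. Top concentration 100 uM, half-log steps, 0.5% DMSO vehicle; gain or loss fitted against DMSO baseline.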

[2] = read-out: DNA damage-inducible transcript 3 (DDIT3), DDIT3 (gene 1649); assay: LTEA_HepaRG_DDIT3: Life Technologies and Expression Analysis (LTEA) Assay for DNA damage-inducible transcript 3 (DDIT3) using HepaRG (AID 2283488)
Procedure: (§1) LTEA_HepaRG is a cell based, multiplexed-readout assay that uses HepaRG, a human liver cell line, with measurements taken at 48 hours after chemical dosing on a 96-well plate.LTEA_HepaRG_DDIT3 is one of 102 assay component(s) measured in the LTEA HepaRG cell culture assay. It is a marker of Oxidative Stress.Data from the assay component LTEA_HepaRG_DDIT3 was analyzed into 1 endpoint. This assay endpoint, LTEA_HepaRG_DDIT3, was analyzed with bidirectional fitting relative to DMSO as the negative control and baseline of activity. Using a type of inducible reporter, measures of mRNA induction for gain or loss-of-signal activity can be used to understand regulation of transcription factor activity. To generalize the intended target to other relatable targets, this assay endpoint is annotated to the dna binding intended target family, where the subfamily is basic leucine zipper.
(§2) A total of 1060 chemcials from the ToxCast library were tested in eight-point concentration-response experiments. Cell culture and cytotoxicity assays were conducted at Thermo Fisher Scientific's Custom Services facility (Madison, WI). A single lot of human HepaRG cells (Thermo Fisher Scientific, Frederick, MD) was used for the cell culture experiments. 96-well format collagen type I coated plates of human HepaRG cells were prepared using established methods. Briefly, cryopreserved HepaRG cells were thawed, plated at a density of approximately 100,000 cells/well in HepaRG Thaw, Plate, and General Purpose media (HPRG770, Thermo Fisher Scientific), and incubated for 48 hours. […] Fluidigm's 96.96 Dynamic ArrayTM (Fluidigm, Amsterdam, the Netherlands) technology was used for gene expression analyses by quantitative reverse transcription polymerase chain reaction (qRT-PCR, performed by Quintiles/Expression Analysis, Durham, NC)89. […]

[3] = read-out: Pro-epidermal growth factor (Homo sapiens) (UniProt P01133); assay: LTEA_HepaRG_EGF: Life Technologies and Expression Analysis (LTEA) Assay for Epidermal growth factor (EGF) using HepaRG (AID 2283489)
How it was run: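 Differentiated human HepaRG cells, plated 48 h then switched to serum-free induction medium, were exposed for 48 h to test chemicals (8-point half-log series, top 100 uM, 0.5% DMSO). EGF mRNA was quantified by qRT-PCR, normalized to ACTB, GAPDH, POLR2A.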

[4] = read-out: Early growth response protein 1 (EGR1) transcription factor, EGR1 (gene 1958); assay: LTEA_HepaRG_EGR1: Life Technologies and Expression Analysis (LTEA) Assay for Early growth response protein 1 (EGR1) transcription factor using HepaRG (AID 2283490)
How it was run: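 HepaRG, 48 h exposure, 8-pt half-log series from 100 uM, 0.5% DMSO vehicle; EGR1 transcript by TaqMan qRT-PCR (Fluidigm array), housekeeping-normalized; bidirectional fit relative to DMSO baseline.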

[5] = read-out: Ezrin (EZR), EZR (gene 7430); assay: LTEA_HepaRG_EZR: Life Technologies and Expression Analysis (LTEA) Assay for Ezrin (EZR) using HepaRG (AID 2283491)
How it was run: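 HepaRG, 48 h chemical exposure, 8-pt half-log series from 100 uM, 0.5% DMSO vehicle, duplicates. Read-out: EZR mRNA by TaqMan qRT-PCR (Fluidigm array), housekeeping-normalized; bidirectional curve fit vs DMSO baseline.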

[6] = read-out: Cytochrome P450 3A7 (Homo sapiens) (UniProt P24462); assay: LTEA_HepaRG_CYP3A7: Life Technologies and Expression Analysis (LTEA) Assay for CYP3A7 using HepaRG (AID 2283492)
How it was run: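 HepaRG cells plated 48 h, then dosed in serum-free induction medium for 48 h at 8 concentrations (top 100 uM, half-log steps, 0.5% DMSO). CYP3A7 mRNA by qRT-PCR, normalised to ACTB/GAPDH/POLR2A; bidirectional fit versus DMSO.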

[7] = read-out: CYP3A5 (gene 1577); assay: LTEA_HepaRG_CYP3A5: Life Technologies and Expression Analysis (LTEA) Assay for CYP3A5 using HepaRG (AID 2283493)
Procedure: as §1, with “plate.LTEA_HepaRG_CYP3A5” for “plate.LTEA_HepaRG_DDIT3”, “NR mediated metabolism.Data” for “Oxidative Stress.Data”, “LTEA_HepaRG_CYP3A5” for “LTEA_HepaRG_DDIT3”, “LTEA_HepaRG_CYP3A5,” for “LTEA_HepaRG_DDIT3,”, “cyp” for “dna binding”, “xenobiotic metabolism.” for “basic leucine zipper.”
as §2

[8] = read-out: Fatty Acid-Binding Protein 1 (FABP1), FABP1 (gene 2168); assay: LTEA_HepaRG_FABP1: Life Technologies and Expression Analysis (LTEA) Assay for Fatty Acid-Binding Protein 1 (FABP1) using HepaRG (AID 2283494)
How it was run: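 qRT-PCR readout of FABP1 transcript (normalized to three housekeeping genes) after 48 h chemical exposure of HepaRG cells; eight concentrations, half-log steps, max 100 uM, 0.5% DMSO vehicle; gain or loss fitted relative to DMSO baseline.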

[9] = read-out: Cytochrome P450 4A22 (Homo sapiens) (UniProt Q5TCH4); assay: LTEA_HepaRG_CYP4A22: Life Technologies and Expression Analysis (LTEA) Assay for Cytochrome P450 4A22 (CYP4A22) using HepaRG (AID 2283495)
How it was run: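 qRT-PCR of CYP4A22 mRNA (Fluidigm TaqMan, normalized to three housekeeping genes) after 48 h chemical exposure of HepaRG cells; 8-point half-log series, top 100 uM, 0.5% DMSO vehicle. Bidirectional curve fitting vs DMSO baseline.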

[10] = read-out: Cytochrome P450 7A1 (Homo sapiens) (UniProt P22680); assay: LTEA_HepaRG_CYP7A1: Life Technologies and Expression Analysis (LTEA) Assay for Cytochrome P450 7A1 (CYP7A1) using HepaRG (AID 2283496)
How it was run: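 HepaRG, 48 h exposure, 8-pt half-log series from 100 uM, 0.5% DMSO vehicle, duplicates. Readout: TaqMan qRT-PCR mRNA vs three housekeeping genes; bidirectional curve fit against DMSO baseline.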

Measured: outcome

Sequence of Cytochrome P450 3A7 (Homo sapiens) (P24462 whole entry, looked up): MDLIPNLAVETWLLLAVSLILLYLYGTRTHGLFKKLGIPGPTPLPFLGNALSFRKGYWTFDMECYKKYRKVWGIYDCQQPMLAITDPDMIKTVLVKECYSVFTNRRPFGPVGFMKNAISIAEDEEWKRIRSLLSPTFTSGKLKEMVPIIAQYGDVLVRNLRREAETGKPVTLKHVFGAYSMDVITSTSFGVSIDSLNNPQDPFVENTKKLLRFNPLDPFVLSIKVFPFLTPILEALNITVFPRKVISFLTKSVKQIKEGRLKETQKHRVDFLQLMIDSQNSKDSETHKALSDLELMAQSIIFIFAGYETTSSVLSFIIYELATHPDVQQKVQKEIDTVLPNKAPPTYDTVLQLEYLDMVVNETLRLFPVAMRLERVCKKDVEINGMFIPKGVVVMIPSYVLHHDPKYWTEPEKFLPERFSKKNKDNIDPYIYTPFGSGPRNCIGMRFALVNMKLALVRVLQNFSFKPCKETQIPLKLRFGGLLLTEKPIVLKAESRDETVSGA
Sequence of Cytochrome P450 3A4 (Homo sapiens) (P08684 whole entry, looked up): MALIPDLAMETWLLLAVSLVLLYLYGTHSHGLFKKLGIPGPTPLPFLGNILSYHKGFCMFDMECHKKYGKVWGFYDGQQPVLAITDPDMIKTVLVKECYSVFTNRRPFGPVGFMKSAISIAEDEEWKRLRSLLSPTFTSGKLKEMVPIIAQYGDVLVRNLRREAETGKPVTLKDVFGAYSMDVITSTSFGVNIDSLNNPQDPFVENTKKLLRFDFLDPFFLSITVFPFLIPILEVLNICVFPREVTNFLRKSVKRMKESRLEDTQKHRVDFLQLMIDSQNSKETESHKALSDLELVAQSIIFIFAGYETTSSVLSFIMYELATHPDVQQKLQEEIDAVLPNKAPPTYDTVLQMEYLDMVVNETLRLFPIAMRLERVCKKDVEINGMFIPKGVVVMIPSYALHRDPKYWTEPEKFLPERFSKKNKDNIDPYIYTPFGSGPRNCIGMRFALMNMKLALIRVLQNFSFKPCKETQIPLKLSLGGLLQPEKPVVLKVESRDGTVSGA

Nc1ccc(C(=O)O)cc1
inactive: [1] | [2] | [3] | [4] | [5] | [6] | [7] | [8] | [9] | [10]

C1CNCCN1
inactive: [1] | [2] | [3] | [4] | [5] | [6] | [7] | [8] | [9] | [10]

Cc1ccc([N+](=O)[O-])cc1N
inactive: [1] | [2] | [3] | [4] | [5] | [6] | [7] | [8] | [9] | [10]
